From PubChem BioAssay (NCATS)
Records with an inconclusive call do not appear. Active and inactive are the calls of the source. Unless noted, the call rests on the fitted dose curve; in most records, active means well fitted curve in the direction sought with a large enough effect; inconclusive means small, poorly fitted or top-dose-only effect, or another doubt; inactive means no such curve, though single readings can be large; an effect the other way counts as inactive or inconclusive.

Assays:
[1] = biological target: Lysosomal acid glucosylceramidase (Homo sapiens) (UniProt P04062); assay: Glucocerebrosidase-p2 (AID 348; in the data active means potency below about 10 µM; further: potency means the concentration at half of the fitted maximal effect); details: purified GBA, blue fluorogenic substrate, 40 min
Lysosomal acid glucosylceramidase (Homo sapiens), sequence (P04062 whole entry, looked up): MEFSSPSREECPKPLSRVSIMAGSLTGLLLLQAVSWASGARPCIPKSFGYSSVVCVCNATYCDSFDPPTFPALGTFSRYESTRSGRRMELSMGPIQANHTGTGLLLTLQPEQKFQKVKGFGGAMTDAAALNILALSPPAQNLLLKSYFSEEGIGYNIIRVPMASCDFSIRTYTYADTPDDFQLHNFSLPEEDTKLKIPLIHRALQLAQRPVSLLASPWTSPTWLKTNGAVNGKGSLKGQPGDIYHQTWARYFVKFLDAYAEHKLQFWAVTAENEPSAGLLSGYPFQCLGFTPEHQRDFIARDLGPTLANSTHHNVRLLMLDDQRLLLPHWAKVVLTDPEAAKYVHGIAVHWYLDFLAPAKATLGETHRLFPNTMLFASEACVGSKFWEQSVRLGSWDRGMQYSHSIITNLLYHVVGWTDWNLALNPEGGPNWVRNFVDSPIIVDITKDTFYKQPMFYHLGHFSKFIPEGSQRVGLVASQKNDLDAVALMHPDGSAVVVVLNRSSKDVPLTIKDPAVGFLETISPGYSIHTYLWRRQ
In short: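 Normal human glucocerebrosidase (0.2 nM) with blue fluorogenic substrate (80 uM final) in citrate/phosphate pH 5.9 with 10mM sodium taurocholate, 0.01% tween-20; 40 min RT, NaOH/glycine stop; fluorescence Ex 365/Em 440; AC50 from a titration from 0.6 nM upwards.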

[2] = AP1 Signaling Pathway (AID 357; active means well fitted curve in either direction with a large enough effect, not every such curve was filed as active;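 further: ME-180 reporter cells stimulated with EGF at its EC50 level; on the % scale 0 is the no-effect control and ±100 the full control effect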); details: ME-180 AP-1-bla reporter, EGF-induced, beta-lactamase ratio, 5 h; at 7.69 µM (top of the series) unless noted
In short: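 Titration-series screen for positive or negative modulators of EC50 EGF-induced signaling in ME-180 cells carrying an AP-1-driven beta-lactamase reporter. After 5 hours at 37 degrees Celsius, CCF4 460nm/530nm emission ratio gave %Activity; AC50 values derived.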

[3] = NFAT Signaling Pathway (AID 444; active means well fitted curve in either direction with a large enough effect, not every such curve was filed as active;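 further: carbachol stimulus at about its EC50 of 1 µM final; on the % scale 0 is the no-effect control and ±100 the full control effect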); details: Jurkat NFAT-bla M1, carbachol, beta-lactamase ratio, 5 h; at 7.69 µM (top of the series) unless noted
In short: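 Read-out: CCF4 FRET ratio (460 nm/530 nm) after 1 h RT dye loading, used for %activity and AC50 from titration series. Cells: Jurkat NFAT-β-lactamase/M1 line, treated with compound plus 1 uM carbachol for 5 h, 37 °C.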

[4] = Stat Signaling Pathway (AID 446; active means well fitted curve in either direction with a large enough effect, not every such curve was filed as active;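 further: ME-180 cervical cancer cells given 40 pM IL-6 alongside compound; SIE-controlled beta-lactamase reporter measured as 460/530 nm FRET emission ratio; on the % scale 0 is the no-effect control and ±100 the full control effect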); details: ME-180 (cervical carcinoma) SIE beta-lactamase reporter, IL-6 stimulated, 5 h; at 7.69 µM (top of the series) unless noted
In short: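 FRET read-out (405 nm excitation, 460/530 nm emission) of a beta-lactamase reporter under a STAT-inducible element in ME-180 cervical carcinoma cells. Cells with compound receive 40 pM IL-6 for 5 h. Values are normalised to AC90 stimulation and AC90 JAK-inhibitor controls.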

[5] = biological target: Glucocorticoid receptor (Homo sapiens) (UniProt P04150); assay: GR-EFC Redistribution (AID 451; calls by dose curve; further: potency means the concentration at half of the fitted maximal effect); details: CHO-K1 GR-EFC translocation, beta-gal luminescence, 2 h
Glucocorticoid receptor (Homo sapiens), sequence (P04150 whole entry, looked up, the tested form may be a part): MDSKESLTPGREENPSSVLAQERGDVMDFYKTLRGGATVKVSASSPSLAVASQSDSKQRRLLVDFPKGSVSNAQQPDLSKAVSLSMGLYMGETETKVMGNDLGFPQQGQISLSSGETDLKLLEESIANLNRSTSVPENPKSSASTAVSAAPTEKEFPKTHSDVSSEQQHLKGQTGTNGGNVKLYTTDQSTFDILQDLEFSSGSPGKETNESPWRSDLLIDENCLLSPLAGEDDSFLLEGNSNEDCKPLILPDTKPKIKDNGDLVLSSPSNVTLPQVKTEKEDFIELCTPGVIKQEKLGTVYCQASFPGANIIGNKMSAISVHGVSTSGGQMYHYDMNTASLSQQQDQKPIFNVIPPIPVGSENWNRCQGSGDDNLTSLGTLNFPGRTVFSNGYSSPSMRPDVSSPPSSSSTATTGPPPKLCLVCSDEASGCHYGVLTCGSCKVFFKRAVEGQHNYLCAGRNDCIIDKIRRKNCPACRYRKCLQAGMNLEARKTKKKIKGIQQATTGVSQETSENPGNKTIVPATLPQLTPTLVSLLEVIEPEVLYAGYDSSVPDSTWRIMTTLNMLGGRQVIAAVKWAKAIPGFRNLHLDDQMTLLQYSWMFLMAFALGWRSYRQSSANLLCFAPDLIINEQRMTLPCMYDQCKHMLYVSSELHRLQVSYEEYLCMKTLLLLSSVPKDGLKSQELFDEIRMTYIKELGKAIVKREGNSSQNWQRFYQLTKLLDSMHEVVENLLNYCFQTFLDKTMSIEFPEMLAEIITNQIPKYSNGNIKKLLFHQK
In short: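 Translocation of GR-ED fusion to nuclear EA restores b-gal, read by luminescence after 1 h room-temperature detection. Engineered CHO-K1 biosensor cells, 1,000/well, exposed 2 h at 37 C to titrations up to 46 uM final.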

[6] = biological target: Mitogen-activated protein kinase 10 (Mus musculus) (UniProt Q61831); assay: JNK3 AlphaScreen Assay (AID 530; active means well fitted curve in either direction with a large enough effect, not every such curve was filed as active;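 further: kinase came from lysate of stimulated human HepG2 cells; signal reports phosphorylation of biotinylated GST-cJun 1-79 at Ser73 with 10 µM ATP; on the % scale 0 is the no-effect control and ±100 the full control effect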)
In short: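 Kinase buffer: 20 mM Tris-HCl pH 7.6, 10 mM MgCl2, 1 mM DTT, 0.1 mM Na3VO4, 0.01% Tween-20; ATP 10 uM. Substrate biotin-GST-cJun(1-79), enzyme from activated HepG2 lysates. Detection by Ser73 phospho-antibody AlphaScreen.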

[7] = biological target: 3',5'-cyclic-AMP phosphodiesterase 4B (Homo sapiens) (UniProt Q07343); assay: qHTS Assay for Inhibitors of PDE-IV (AID 607; active means well fitted activation curve with a large enough effect in the main read-out, with a control signal flat, not every such curve was filed as active; further: % of control where 0% means no effect)
3',5'-cyclic-AMP phosphodiesterase 4B (Homo sapiens), sequence (Q07343 whole entry, looked up): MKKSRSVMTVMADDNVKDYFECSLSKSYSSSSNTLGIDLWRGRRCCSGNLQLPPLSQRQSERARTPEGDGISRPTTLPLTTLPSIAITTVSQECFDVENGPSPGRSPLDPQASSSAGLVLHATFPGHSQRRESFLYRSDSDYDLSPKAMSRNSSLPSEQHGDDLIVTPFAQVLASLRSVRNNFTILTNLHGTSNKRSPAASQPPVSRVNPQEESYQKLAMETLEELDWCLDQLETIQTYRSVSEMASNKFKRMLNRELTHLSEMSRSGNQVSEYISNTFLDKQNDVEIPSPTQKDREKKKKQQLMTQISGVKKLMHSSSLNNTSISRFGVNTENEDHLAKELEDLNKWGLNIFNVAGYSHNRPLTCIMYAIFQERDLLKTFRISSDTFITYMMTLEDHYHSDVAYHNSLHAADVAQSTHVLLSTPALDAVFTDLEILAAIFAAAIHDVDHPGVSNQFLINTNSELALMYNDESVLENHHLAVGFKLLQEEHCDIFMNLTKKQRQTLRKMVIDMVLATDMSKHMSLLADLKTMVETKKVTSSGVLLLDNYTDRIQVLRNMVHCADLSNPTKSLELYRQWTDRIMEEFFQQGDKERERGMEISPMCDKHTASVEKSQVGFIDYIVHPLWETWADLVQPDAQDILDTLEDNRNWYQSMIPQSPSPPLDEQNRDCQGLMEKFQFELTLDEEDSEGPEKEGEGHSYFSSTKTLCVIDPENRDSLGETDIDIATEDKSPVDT
In short: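 Cell-based read-out of cAMP via a modified cyclic nucleotide-gated channel and membrane potential dye (535/590 nm) in HEK293 cells expressing PDE4 endogenously. Compounds tested up to 22.9 uM final; 100 uM RO 20-1724 reference.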

[8] = qHTS Assay for Lipid Storage Modulators (AID 1519; calls by dose curve); details: Drosophila S3 cells, BODIPY lipid droplet/cell ratio, laser cytometry, cells loaded with oleic acid; for activity change, negative = inhibition: at 57.5 µM (top of the series)
In short: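 Cells seeded at 5,000 per well were treated with compounds over a concentration series and loaded with oleic acid (400 uM, as added). Lipid droplet fluorescence (488 nm excitation, 500-530 nm channel) was read by laser-scanning cytometry and normalized to 20 uM Triacsin C.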

[9] = Counterscreen qHTS for small molecule stabilizers of the endoplasmic reticulum resident proteome: GLuc-NoTag assay (AID 1508627);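 further: SH-SY5Y cells given compound then 100 nM thapsigargin to empty ER calcium; 0% = thapsigargin alone and -100% = DMSO vehicle control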
In short: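 Counterscreen line: SH-SY5Y-GLuc-NoTag cells, treated with compound 19 hr before a 4 hr, 100 nM thapsigargin calcium depletion. Secreted Gaussia luciferase in the medium was measured by luminescence after coelenterazine was added (0.07x final), with cells unlysed.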

[10] = Confirmatory qHTS for small molecule stabilizers of the endoplasmic reticulum resident proteome: Secreted ER Calcium Modulated Protein (SERCaMP) assay (AID 1508628); further: nearly all actives have a fitted effect of over 40% in size; further: potency means the concentration at half of the fitted maximal effect
In short: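 GLuc-SERCaMP-expressing SH-SY5Y cells, pretreated 16 h with compound, are challenged with thapsigargin to empty ER calcium stores; after 4 h, coelenterazine is added directly to the medium and luminescence is imaged.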

[11] = Cell Viability qHTS for small molecule stabilizers of the endoplasmic reticulum resident proteome (AID 1508629); details: cell viability counter-screen, 100 nM thapsigargin for final 4 h
[12] = biological target: Glucocorticoid receptor (Homo sapiens) (UniProt P04150); assay: GR-GFP Redistribution (AID 450;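 active means compounds whose dose series gives a full or clear partial fitted curve of increased nuclear translocation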; further: potency means the concentration at half of the fitted maximal effect); details: U2OS GR-GFP nuclear translocation, laser cytometry, 2 h
[13] = biological target: Dual specificity protein kinase CLK4 (Homo sapiens) (UniProt Q9HAZ1); assay: qHTS Assay for Inhibitors of CDC-like Kinase 4 (Kinase-Glo Assay) (AID 1770); further: on the % scale 0 is the no-effect control and ±100 the full control effect; nearly all actives have a fitted effect of over 65% in size
Dual specificity protein kinase CLK4 (Homo sapiens), sequence (Q9HAZ1 whole entry, looked up): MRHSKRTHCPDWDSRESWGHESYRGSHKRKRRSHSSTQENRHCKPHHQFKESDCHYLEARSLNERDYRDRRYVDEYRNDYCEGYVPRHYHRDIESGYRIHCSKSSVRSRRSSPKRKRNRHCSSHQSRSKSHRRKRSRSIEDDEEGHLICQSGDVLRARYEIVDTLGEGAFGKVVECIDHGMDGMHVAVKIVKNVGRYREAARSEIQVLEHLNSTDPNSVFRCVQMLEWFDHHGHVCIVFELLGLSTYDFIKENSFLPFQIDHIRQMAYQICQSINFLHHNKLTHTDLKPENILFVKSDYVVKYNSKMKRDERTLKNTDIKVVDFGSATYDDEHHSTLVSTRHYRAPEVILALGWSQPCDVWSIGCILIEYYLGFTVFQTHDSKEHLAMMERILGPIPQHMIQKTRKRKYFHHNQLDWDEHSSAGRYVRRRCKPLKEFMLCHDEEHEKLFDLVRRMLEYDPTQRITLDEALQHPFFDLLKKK
In short: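 Recombinant human Clk4 (25 nM) phosphorylated RS repeat peptide (100 uM) with 1 uM ATP in Tris pH 7.5/MgCl2/EGTA/DTT/Triton buffer for 4.5 h at room temperature. Residual ATP was quantified by Kinase-Glo luciferase luminescence.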

[14] = biological target: Dual specificity protein kinase CLK4 (Homo sapiens) (UniProt Q9HAZ1); assay: qHTS Assay for Inhibitors of CDC-like Kinase 4 (ADP-Glo Assay) (AID 1771); further: on the % scale 0 is the no-effect control and ±100 the full control effect; nearly all actives have a fitted effect of over 70% in size
In short: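 In this ADP-Glo format, 1 uM ATP and 100 uM RS peptide served as substrates for 25 nM Clk4 in Mg2+/EGTA/DTT/Triton buffer; reactions ran 1 hr at room temperature before luminescent ADP quantification.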

[15] = biological target: Dual specificity protein kinase CLK4 (Homo sapiens) (UniProt Q9HAZ1); assay: qHTS Assay for Inhibitors of CDC-like Kinase 4 (ADP-FP Assay) (AID 1795); further: on the % scale 0 is the no-effect control and ±100 the full control effect; nearly all actives have a fitted effect of over 60% in size
In short: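 Recombinant human Clk4 (6.25 nM) phosphorylated RS repeat peptide (100 uM) with 1 uM ATP in Tris pH 7.5/MgCl2/EGTA/DTT/Triton buffer for one hour. ADP was quantified by Transcreener competitive fluorescence polarization against an ADP calibration curve.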

[16] = biological target: Ubiquitin carboxyl-terminal hydrolase 1 (Homo sapiens) (UniProt O94782); assay: Inhibitors of USP1/UAF1: Pilot qHTS (AID 504865);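 further: rhodamine fluorescence freed from ubiquitin-rhodamine substrate followed over time; top concentration of the series differs between compounds; on the % scale 0 is the no-effect control and ±100 the full control effect; nearly all actives have a fitted effect of over 35% in size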
Ubiquitin carboxyl-terminal hydrolase 1 (Homo sapiens), sequence (O94782 whole entry, looked up): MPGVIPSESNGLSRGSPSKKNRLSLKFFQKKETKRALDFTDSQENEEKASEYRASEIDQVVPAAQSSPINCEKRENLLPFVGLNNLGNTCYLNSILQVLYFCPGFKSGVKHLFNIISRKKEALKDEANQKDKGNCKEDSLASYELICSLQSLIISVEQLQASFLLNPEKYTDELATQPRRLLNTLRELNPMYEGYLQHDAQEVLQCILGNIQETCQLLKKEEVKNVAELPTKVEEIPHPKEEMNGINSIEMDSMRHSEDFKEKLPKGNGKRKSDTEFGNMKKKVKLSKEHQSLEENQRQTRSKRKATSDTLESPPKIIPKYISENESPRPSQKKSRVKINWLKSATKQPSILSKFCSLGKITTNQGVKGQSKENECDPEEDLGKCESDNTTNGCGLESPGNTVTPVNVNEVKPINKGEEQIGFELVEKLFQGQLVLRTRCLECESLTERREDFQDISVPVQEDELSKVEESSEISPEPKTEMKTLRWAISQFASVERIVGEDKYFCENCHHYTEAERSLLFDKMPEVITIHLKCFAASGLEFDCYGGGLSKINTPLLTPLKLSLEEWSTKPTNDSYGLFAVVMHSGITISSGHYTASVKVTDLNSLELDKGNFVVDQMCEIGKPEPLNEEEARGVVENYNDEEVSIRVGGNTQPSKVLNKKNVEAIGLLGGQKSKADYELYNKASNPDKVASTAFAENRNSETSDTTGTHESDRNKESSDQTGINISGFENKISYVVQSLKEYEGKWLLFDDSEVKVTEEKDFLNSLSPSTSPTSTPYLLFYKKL
In short: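 USP1/UAF1 complex (1nM) preincubated with compound 15 min at room temperature, then Ub-Rho substrate (150nM final) added. Fluorescence read kinetically at 480/540 nm, 6 reads every 60 seconds. Buffer: 50mM HEPES pH 7.8, 0.5mM EDTA, 0.1 mg/ml BSA, 1mM TCEP, 0.01% Tween-20.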

[17] = biological target: Cytochrome P450 1A2 (Homo sapiens) (UniProt P05177); assay: p450-cyp1a2 (AID 410; calls by dose curve; further: potency means the concentration at half of the fitted maximal effect)
Cytochrome P450 1A2 (Homo sapiens), sequence (P05177 whole entry, looked up): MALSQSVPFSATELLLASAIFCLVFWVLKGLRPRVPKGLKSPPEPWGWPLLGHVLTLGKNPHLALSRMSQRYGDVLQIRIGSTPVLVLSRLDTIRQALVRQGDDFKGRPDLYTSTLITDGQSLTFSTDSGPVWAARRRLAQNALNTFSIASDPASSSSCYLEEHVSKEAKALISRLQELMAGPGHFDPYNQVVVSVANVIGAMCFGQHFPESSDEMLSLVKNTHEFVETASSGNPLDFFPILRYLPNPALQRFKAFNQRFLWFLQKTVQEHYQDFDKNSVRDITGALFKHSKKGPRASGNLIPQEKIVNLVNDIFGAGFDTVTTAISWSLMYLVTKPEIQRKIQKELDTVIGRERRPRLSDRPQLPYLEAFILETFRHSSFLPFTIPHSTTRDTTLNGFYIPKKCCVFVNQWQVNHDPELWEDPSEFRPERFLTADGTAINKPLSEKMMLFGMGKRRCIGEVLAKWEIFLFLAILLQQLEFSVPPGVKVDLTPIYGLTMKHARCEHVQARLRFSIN
In short: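 Read-out is luminescence from luciferin produced by CYP1A2 demethylation of Luciferin-ME (100uM, at Km). Detection reagent stopped the 60 min NADPH-dependent reaction; signals were normalized to 57 uM furafylline.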

[18] = biological target: Cytochrome P450 3A4 (Homo sapiens) (UniProt P08684); assay: qHTS Assay for Activators of Cytochrome P450 3A4 (AID 885); further: nearly all actives have a fitted effect of over 65% in size
Cytochrome P450 3A4 (Homo sapiens), sequence (P08684 whole entry, looked up): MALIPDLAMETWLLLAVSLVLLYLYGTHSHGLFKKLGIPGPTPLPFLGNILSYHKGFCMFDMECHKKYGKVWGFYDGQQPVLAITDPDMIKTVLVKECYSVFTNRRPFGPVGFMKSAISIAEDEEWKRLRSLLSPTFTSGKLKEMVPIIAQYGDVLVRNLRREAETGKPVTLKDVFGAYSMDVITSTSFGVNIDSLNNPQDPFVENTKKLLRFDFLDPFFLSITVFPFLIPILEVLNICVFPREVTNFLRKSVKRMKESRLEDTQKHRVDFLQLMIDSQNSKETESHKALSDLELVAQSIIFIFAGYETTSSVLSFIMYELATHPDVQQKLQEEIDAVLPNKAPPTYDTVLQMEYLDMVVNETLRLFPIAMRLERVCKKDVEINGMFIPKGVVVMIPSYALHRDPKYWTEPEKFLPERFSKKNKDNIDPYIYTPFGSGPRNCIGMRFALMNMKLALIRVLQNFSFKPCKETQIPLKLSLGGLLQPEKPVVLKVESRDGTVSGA
In short: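 Luminescent readout of luciferin formed from 25 uM Luciferin-PPXE (KM level) by 20 nM CYP3A4 in 200 mM KPO4, with 60 min NADPH-driven reaction at room temperature after 10 min compound exposure. Ketoconazole (57 uM) defined 100% inhibition.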

[19] = measured here: cell count channel max response
[20] = measured here: lipid channel max response

| SMILES | Potency [1] | activity change, negative = inhibition [2] | activity change, negative = inhibition [3] | activity, negative = inhibition [4] | Potency [5] | outcome [6] | Potency [7] | activity change, negative = inhibition [8] | max response [8, 19] | max response [8, 20] | Potency [9] | Potency [10] | max response [11] | Potency [12] | Potency [13] | Potency [14] | Potency [15] | Potency [16] | Potency [17] | Potency [18] |
| --- | --- | --- | --- | --- | --- | --- | --- | --- | --- | --- | --- | --- | --- | --- | --- | --- | --- | --- | --- | --- |
| O=C(Nc1cccc(F)c1)N1CCC2(CC1)CCN(S(=O)(=O)c1ccccc1)CC2 | > 11.4 µM (inactive) | -14.1% (inactive) | 11.4% (inactive) | -8.13% (inactive) | > 46 µM (inactive) | inactive | inactive | -0.528% (inactive) | 0.271% | 1.82% | inactive | inactive | 3.59% (inactive) |  |  |  |  |  |  |  |
| COc1cccc(Cn2c(=O)c(C)nc3cnc(N4CCN(C)CC4)nc32)c1 | > 11.4 µM (inactive) | -0.444% (inactive) | 5.99% (inactive) | -11.6% (inactive) |  | inactive | inactive | -3.34% (inactive) | 13.5% | 7.13% | inactive | inactive |  | > 9.22 µM (inactive) | inactive | inactive | inactive | inactive |  |  |
| Fc1ccc(Nc2ccnc(-c3ccccc3C(F)(F)F)n2)cc1 | > 11.4 µM (inactive) | -7.91% (inactive) | -6.61% (inactive) | 3.25% (inactive) | > 46 µM (inactive) | inactive | inactive |  |  |  | inactive | 50.1 µM (active) | -1.83% (inactive) | > 46 µM (inactive) | inactive | inactive | inactive |  | 2 µM (active) | inactive |
| O=c1c(-c2cccs2)nc2cnc(N3CCNCC3)nc2n1-c1ccccc1 | > 11.4 µM (inactive) |  |  |  | > 46 µM (inactive) | inactive | inactive |  |  |  | inactive | inactive | 6.37% (inactive) | > 9.22 µM (inactive) |  |  |  |  | 2.51 µM (active) | inactive |
| CCNc1ncc2nc(CCc3ccccc3)c(=O)n(-c3ccccc3)c2n1 | > 11.4 µM (inactive) | -30.4% (inactive) | -2.92% (inactive) | 16.3% (inactive) | > 46 µM (inactive) | inactive |  |  |  |  | inactive | 35.5 µM (active) | 16.3% (inactive) | > 9.22 µM (inactive) |  |  |  |  | 1.26 µM (active) | inactive |
| O=C(c1cc(C(F)(F)F)cc(C(F)(F)F)c1)N1CCC2(CC1)CCN(c1ccncc1)CC2 | > 11.4 µM (inactive) | 24.2% (inactive) |  | 16.4% (inactive) | > 46 µM (inactive) | inactive |  | 0.636% (inactive) | -1.35% | 0.493% | inactive | inactive |  |  |  |  |  |  |  |  |
